According to the supplement of paper PMC10849652:
The full data set covers some 8,800 targets. This sample favours those with a hit. About 0.5% of all pairs of compound and target were hits.

Assays:
Experiment in all cases: log2 fold change, soluble protein after heating vs DMSO (PISA); higher = thermal stabilisation; K562 lysate, 10 uM; active = over 0.2 and 3.5 SD of the protein, either way, in both replicates (recomputed)
[1] = compound: C1=CC=C(C=C1)[C@H](COC2=CC3=C(C=C2)NC(=O)N3)NC(=O)C4=CC=CN(C4=O)CC5=CC(=C(C=C5)F)F
Outline: (§1)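 Log-two fold change in thermal stability relative to solvent controls is reported from duplicates. For each sample, crude K562 extract from dounce-homogenised pellets in PBS pH 7.4 with 1 mM MgCl2, at 1 mg/mL protein, was treated with 10 μM compound for 30 min. Aliquots heated for 3 min across 48°C-58°C were pooled, brought to 0.5% NP-40 at 4°C and cleared at 21,000xg for 90 min. The supernatant was quantified by TMTpro 16plex LC-MS/MS with channel sums equalised.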

[2] = compound: CC1=C(SC2=C1C(=N[C@H](C3=NN=C(N32)C)CC(=O)N)C4=CC=C(C=C4)Cl)C
Outline: as §1

[3] = compound: CC1=C2C(=CC=C1)N=C(N(C2=O)C3=CC=CC=C3C)CN4C=NC5=C(N=CN=C54)N
Outline: as §1

[4] = compound: Cc1sc2c(c1C)C(c1ccc(Cl)cc1)=N[C@@H](CC(=O)OC(C)(C)C)c1nnc(C)n1-2
Outline: as §1

[5] = compound: c1ccc([C@@H]2C[C@H]2NC2CCNCC2)cc1
Outline: as §1

Measured: log2 fold change

YLPM1 (UniProt P49750)
Sequence of UniProt P49750 (P49750 whole entry, looked up): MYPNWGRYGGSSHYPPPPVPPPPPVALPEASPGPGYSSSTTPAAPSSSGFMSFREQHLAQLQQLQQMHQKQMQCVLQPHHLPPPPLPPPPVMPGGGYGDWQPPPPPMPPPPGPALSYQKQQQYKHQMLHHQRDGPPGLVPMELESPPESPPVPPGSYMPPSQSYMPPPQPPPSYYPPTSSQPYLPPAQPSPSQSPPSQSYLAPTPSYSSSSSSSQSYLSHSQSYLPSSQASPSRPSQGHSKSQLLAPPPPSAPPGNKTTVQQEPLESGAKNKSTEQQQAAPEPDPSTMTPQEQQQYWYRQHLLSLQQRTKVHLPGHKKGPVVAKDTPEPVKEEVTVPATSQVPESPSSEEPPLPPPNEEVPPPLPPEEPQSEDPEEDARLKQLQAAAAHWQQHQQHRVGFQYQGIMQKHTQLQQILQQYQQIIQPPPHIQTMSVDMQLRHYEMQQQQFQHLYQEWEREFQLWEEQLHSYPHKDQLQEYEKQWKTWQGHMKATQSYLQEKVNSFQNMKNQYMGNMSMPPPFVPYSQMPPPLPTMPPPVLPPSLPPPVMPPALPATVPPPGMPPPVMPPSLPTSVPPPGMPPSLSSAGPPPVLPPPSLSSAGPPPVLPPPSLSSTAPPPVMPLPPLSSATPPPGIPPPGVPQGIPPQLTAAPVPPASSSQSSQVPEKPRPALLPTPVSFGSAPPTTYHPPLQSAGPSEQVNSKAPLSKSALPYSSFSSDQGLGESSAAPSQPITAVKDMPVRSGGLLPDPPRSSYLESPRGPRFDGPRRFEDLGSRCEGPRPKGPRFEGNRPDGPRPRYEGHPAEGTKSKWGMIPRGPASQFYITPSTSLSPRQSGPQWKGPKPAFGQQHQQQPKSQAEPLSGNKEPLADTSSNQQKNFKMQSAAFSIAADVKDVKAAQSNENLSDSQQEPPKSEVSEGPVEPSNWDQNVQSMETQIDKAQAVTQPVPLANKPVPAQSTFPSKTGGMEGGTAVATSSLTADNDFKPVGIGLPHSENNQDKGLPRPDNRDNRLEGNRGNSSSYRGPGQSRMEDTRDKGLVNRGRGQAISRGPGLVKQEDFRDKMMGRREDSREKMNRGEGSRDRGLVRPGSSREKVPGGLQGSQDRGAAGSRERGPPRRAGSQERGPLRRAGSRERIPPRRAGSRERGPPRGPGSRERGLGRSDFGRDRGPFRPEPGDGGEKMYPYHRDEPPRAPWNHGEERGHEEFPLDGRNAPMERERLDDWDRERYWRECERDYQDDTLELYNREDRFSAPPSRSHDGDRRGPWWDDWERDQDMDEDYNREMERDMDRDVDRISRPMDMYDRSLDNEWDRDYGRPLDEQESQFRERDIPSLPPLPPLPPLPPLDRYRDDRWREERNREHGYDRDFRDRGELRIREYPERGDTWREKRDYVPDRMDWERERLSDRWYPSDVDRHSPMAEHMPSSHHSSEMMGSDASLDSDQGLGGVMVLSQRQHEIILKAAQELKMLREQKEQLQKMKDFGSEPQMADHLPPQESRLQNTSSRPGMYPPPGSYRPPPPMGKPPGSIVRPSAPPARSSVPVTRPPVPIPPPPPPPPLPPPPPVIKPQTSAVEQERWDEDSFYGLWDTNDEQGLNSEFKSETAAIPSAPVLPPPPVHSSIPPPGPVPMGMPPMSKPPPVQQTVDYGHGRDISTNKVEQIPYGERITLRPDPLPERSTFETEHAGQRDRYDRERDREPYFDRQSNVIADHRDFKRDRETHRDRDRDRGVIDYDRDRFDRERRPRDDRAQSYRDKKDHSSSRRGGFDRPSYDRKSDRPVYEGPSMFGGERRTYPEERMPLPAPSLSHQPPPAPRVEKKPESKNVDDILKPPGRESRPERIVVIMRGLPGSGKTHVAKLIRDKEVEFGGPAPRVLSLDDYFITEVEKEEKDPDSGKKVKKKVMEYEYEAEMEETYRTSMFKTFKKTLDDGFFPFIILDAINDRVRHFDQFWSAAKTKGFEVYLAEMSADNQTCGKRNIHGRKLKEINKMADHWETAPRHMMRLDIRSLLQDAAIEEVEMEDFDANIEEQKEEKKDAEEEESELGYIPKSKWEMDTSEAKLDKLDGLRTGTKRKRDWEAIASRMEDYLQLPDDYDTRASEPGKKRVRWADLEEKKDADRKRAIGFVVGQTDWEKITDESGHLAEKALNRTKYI
inactive: [1] -0.029 | [2] -0.04 | [3] 0.034 | [4] 0.005 | [5] 0.05

XPNPEP1 isoform 3 (UniProt Q9NQW7)
inactive: [1] -0.007 | [2] -0.025 | [3] 0.002 | [4] 0.044 | [5] -0.006

VARS (UniProt P26640)
inactive: [1] -0.022 | [2] 0.013 | [3] 0.013 | [4] 0 | [5] 0.031

USP22 (UniProt Q9UPT9)
Sequence of UniProt Q9UPT9 (Q9UPT9 whole entry, looked up): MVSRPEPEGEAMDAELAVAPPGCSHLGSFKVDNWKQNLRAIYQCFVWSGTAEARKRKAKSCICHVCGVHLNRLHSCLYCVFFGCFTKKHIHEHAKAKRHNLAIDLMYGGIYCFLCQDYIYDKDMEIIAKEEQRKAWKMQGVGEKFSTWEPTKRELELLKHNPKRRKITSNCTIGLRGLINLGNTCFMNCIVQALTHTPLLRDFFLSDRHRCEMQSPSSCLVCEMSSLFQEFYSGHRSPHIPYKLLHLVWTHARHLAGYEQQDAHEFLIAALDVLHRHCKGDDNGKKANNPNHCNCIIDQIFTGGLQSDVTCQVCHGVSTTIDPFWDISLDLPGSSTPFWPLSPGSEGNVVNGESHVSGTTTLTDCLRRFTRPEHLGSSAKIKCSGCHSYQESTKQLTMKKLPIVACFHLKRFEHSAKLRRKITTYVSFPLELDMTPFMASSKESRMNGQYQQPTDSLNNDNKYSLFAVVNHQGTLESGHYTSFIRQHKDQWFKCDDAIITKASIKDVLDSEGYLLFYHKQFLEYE
inactive: [1] 0.039 | [2] -0.025 | [3] 0.012 | [4] 0.045 | [5] 0.055

UQCC2 (UniProt Q9BRT2)
inactive: [1] 0.008 | [2] 0.019 | [3] -0.056 | [4] -0.057 | [5] 0.095

VPS16 (UniProt Q9H269)
inactive: [1] -0.035 | [2] -0.009 | [3] 0.041 | [4] 0.011 | [5] 0.005

UPF3B (UniProt Q9BZI7)
inactive: [1] 0.031 | [2] -0.008 | [3] -0.043 | [4] 0.022 | [5] -0.097

ULK3 isoform 4 (UniProt Q6PHR2)
inactive: [1] -0.015 | [2] 0.043 | [3] -0.117 | [4] -0.026 | [5] 0.125

USP48 isoform 8 (UniProt Q86UV5)
inactive: [1] 0.006 | [2] -0.016 | [3] 0.015 | [4] 0.003 | [5] 0.035

WDR36 (UniProt Q8NI36)
inactive: [1] 0.006 | [2] 0.001 | [3] 0.06 | [4] 0.025 | [5] 0.035

XPO6 (UniProt Q96QU8)
inactive: [1] -0.053 | [2] 0.057 | [3] 0.023 | [4] 0.039 | [5] -0.045

ZNF217 (UniProt O75362)
inactive: [1] -0.037 | [2] 0.075 | [3] 0.129 | [4] 0.053 | [5] 0

ZBTB33 (UniProt Q86T24)
inactive: [1] 0.046 | [2] -0.082 | [3] 0.003 | [4] 0 | [5] -0.015

WDHD1 (UniProt O75717)
inactive: [1] 0.018 | [2] -0.011 | [3] -0.017 | [4] 0.011 | [5] 0.067

ZFYVE19 isoform 3 (UniProt Q96K21)
inactive: [1] 0.062 | [2] -0.075

VASP (UniProt P50552)
Sequence of UniProt P50552 (P50552 whole entry, looked up): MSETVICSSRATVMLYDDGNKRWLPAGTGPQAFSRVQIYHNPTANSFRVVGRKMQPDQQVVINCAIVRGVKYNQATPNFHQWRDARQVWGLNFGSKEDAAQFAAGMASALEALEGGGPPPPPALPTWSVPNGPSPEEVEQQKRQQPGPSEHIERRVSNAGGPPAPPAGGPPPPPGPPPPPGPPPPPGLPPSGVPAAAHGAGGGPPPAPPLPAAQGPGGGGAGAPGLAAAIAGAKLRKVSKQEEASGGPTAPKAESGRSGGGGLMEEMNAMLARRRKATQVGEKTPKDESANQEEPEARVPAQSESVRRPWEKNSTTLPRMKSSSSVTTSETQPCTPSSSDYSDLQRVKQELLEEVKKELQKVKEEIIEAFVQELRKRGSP
inactive: [1] -0.005 | [2] 0.006 | [3] 0.008 | [4] -0.052 | [5] 0.017

YRDC (UniProt Q86U90)
inactive: [1] -0.009 | [2] 0.02 | [3] -0.046 | [4] -0.029 | [5] -0.053

UNKL (UniProt E9PDK2)
inactive: [1] -0.025 | [2] 0.09 | [3] 0.249 | [4] 0.022

USP48 (UniProt Q86UV5)
inactive: [1] -0.104 | [2] -0.028 | [3] -0.029 | [4] 0.098 | [5] -0.187

XPO5 (UniProt Q9HAV4)
inactive: [1] -0.046 | [2] -0.021 | [3] 0.002 | [4] -0.021 | [5] 0.032

ZC3HC1 (UniProt Q86WB0)
inactive: [1] 0.002 | [2] 0.045 | [3] 0.006 | [4] 0.019 | [5] 0.061

WEE1 (UniProt P30291)
inactive: [1] -0.002 | [2] -0.099 | [3] -0.047 | [4] 0.03

ZNF318 (UniProt Q5VUA4)
inactive: [1] -0.017 | [2] 0.133 | [3] 0 | [4] 0.018 | [5] 0.038

VCPIP1 (UniProt Q96JH7)
inactive: [1] -0.025 | [2] -0.008 | [3] 0.002 | [4] -0.052 | [5] -0.002

UQCRC2 (UniProt P22695)
inactive: [1] 0.003 | [2] 0.037 | [3] -0.007 | [4] 0.006 | [5] -0.015

URGCP (UniProt Q8TCY9)
Sequence of UniProt Q8TCY9 (Q8TCY9 whole entry, looked up): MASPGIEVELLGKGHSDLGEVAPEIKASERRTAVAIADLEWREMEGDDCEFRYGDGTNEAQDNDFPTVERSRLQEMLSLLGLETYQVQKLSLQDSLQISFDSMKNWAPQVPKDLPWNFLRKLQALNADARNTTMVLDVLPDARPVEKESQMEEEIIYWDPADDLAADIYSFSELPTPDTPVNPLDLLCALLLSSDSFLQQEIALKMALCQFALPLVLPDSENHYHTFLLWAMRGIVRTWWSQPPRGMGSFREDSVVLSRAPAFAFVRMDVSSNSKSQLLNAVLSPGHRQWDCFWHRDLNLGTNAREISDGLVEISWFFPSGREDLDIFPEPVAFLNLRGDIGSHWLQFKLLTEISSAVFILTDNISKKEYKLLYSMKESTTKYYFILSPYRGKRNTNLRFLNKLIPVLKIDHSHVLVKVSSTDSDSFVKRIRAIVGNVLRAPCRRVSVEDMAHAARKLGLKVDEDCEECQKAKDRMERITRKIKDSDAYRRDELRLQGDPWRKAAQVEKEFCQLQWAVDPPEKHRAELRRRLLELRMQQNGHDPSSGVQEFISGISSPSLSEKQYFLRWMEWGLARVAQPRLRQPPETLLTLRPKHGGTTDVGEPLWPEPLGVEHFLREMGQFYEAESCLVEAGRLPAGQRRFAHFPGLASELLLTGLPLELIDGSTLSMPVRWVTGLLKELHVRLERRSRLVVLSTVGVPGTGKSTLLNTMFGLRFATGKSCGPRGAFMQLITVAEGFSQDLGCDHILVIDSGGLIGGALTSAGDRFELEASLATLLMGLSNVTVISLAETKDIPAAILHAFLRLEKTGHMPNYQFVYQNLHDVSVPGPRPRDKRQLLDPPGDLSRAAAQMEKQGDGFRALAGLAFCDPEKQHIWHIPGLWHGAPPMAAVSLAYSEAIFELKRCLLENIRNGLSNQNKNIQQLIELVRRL
inactive: [1] 0.003 | [2] 0.036 | [3] 0.044 | [4] 0.047

ZSWIM8 isoform 4 (UniProt A7E2V4)
inactive: [1] 0.076 | [2] -0.038 | [3] 0.071 | [4] 0.013 | [5] 0.03

ZFPM1 (UniProt Q8IX07)
inactive: [1] 0.073 | [2] -0.033 | [3] -0.012 | [4] -0.036 | [5] 0.078

WDR20 isoform 7 (UniProt Q8TBZ3)
inactive: [1] -0.037 | [2] -0.002 | [3] 0.035 | [4] -0.176 | [5] -0.124

UNC13D (UniProt Q70J99)
inactive: [1] -0.032 | [2] 0.067 | [3] 0.044 | [4] 0.025 | [5] 0.024

VRK2 (UniProt Q86Y07)
inactive: [1] 0.004 | [2] 0 | [3] -0.242 | [4] -0.023 | [5] -0.018

ZMYM4 (UniProt Q5VZL5)
inactive: [1] 0.133 | [2] -0.081 | [3] -0.054 | [4] -0.023 | [5] 0.011

VPS28 (UniProt Q9UK41)
Sequence of UniProt Q9UK41 (Q9UK41 whole entry, looked up): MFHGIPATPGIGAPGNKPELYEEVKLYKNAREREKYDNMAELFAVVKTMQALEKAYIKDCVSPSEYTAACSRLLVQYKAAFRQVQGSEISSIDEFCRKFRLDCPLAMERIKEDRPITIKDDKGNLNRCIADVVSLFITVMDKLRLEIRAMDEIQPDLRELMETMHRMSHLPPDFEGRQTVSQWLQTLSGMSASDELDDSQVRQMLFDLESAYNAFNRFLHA
inactive: [1] -0.087 | [2] -0.04 | [3] -0.013 | [4] 0.073 | [5] 0

WDR77 (UniProt Q9BQA1)
inactive: [1] 0.02 | [2] 0.012 | [3] 0.012 | [4] 0.006 | [5] 0.006

ZMYM1 (UniProt Q5SVZ6)
inactive: [1] 0.009 | [2] 0.099 | [3] -0.012 | [4] 0 | [5] -0.2

ZNHIT6 (UniProt Q9NWK9)
inactive: [1] 0.106 | [2] -0.063 | [3] 0.013 | [4] 0.089 | [5] 0.008

VHL (UniProt P40337)
inactive: [1] 0.165 | [2] 0.004 | [3] -0.029 | [4] -0.178 | [5] 0.08

YTHDF3 (UniProt Q7Z739)
inactive: [1] -0.111 | [2] 0.021 | [3] 0.063 | [4] -0.01 | [5] -0.018

ZC3H11A (UniProt O75152)
inactive: [1] -0.015 | [2] 0 | [3] 0.081 | [4] 0.023 | [5] 0.063

VANGL1 (UniProt Q8TAA9)
Sequence of UniProt Q8TAA9 (Q8TAA9 whole entry, looked up): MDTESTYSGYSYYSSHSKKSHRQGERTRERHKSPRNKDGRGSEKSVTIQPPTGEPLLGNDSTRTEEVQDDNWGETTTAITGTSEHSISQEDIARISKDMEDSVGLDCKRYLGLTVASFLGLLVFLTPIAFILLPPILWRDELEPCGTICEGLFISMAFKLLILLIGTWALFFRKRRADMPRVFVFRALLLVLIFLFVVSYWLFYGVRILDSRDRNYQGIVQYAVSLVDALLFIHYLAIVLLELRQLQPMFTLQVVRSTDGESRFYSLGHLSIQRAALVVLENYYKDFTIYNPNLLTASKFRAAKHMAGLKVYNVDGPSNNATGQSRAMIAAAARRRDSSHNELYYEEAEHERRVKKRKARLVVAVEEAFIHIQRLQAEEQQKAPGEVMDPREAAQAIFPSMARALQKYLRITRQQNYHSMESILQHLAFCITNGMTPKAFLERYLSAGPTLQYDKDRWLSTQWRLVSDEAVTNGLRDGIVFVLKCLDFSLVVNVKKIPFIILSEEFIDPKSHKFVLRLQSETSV
inactive: [1] 0.064 | [2] 0.088 | [3] -0.055 | [4] -0.004 | [5] -0.076

ZHX1 (UniProt Q9UKY1)
inactive: [1] 0.016 | [2] 0.036 | [3] 0.022 | [4] -0.224 | [5] -0.22

USE1 (UniProt Q9NZ43)
inactive: [1] 0.006 | [2] 0.008 | [3] -0.119 | [4] -0.109 | [5] -0.002

WRB (UniProt O00258)
inactive: [1] 0.018 | [2] -0.021 | [3] -0.029 | [4] 0 | [5] -0.191

ZMYND8 isoform 19 (UniProt Q9ULU4)
inactive: [1] -0.006 | [2] -0.011 | [3] 0.055 | [4] 0.011 | [5] -0.026

USP3 (UniProt Q9Y6I4)
inactive: [1] 0.026 | [2] 0.006 | [3] -0.056 | [4] -0.044 | [5] 0.073

VPS37B (UniProt Q9H9H4)
Sequence of UniProt Q9H9H4 (Q9H9H4 whole entry, looked up): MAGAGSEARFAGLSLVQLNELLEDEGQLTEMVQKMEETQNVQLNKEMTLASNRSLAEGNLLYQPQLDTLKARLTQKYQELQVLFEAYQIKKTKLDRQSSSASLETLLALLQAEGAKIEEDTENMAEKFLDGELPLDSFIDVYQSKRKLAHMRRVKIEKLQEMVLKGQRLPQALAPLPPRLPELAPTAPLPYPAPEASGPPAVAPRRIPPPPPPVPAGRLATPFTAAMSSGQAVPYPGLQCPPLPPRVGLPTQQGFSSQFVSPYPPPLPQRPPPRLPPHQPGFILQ
inactive: [1] 0.028 | [2] 0.039 | [3] 0.01 | [4] -0.01 | [5] 0.064

WDR62 isoform 4 (UniProt O43379)
inactive: [1] 0.026 | [2] -0.004 | [3] -0.011 | [4] 0.003 | [5] 0.038

WDR45 isoform 2 (UniProt Q9Y484)
inactive: [1] -0.024 | [2] 0.061 | [3] 0.073 | [4] -0.018 | [5] -0.014

WDR91 (UniProt A4D1P6)
inactive: [1] -0.009 | [2] 0.027 | [3] 0.009 | [4] -0.02 | [5] 0.026

WDR6 (UniProt Q9NNW5)
inactive: [1] -0.001 | [2] 0.02 | [3] 0.008 | [4] -0.021 | [5] -0.013

WAC (UniProt Q9BTA9)
inactive: [1] -0.03 | [2] 0.056 | [3] -0.013 | [4] 0.041 | [5] 0.037

USP8 (UniProt P40818)
inactive: [1] -0.018 | [2] 0.016 | [3] 0.01 | [4] 0.009 | [5] 0.036

USP10 isoform 2 (UniProt Q14694)
inactive: [1] -0.038 | [2] 0.029 | [3] 0 | [4] -0.013 | [5] 0.023

VPS41 (UniProt P49754)
inactive: [1] -0.046 | [2] 0.005 | [3] -0.016 | [4] 0.067 | [5] 0.13
